The record followed here is ChEMBL document CHEMBL4513216, “Probing the Open Global Health Chemical Diversity Library for Multistage-Active Starting Points for Next-Generation Antimalarials” (ACS Infect Dis, 2020).

Molecules are shown by their SMILES. The whole screen tested about 69,000 compounds, of which about 8,600 (12%) showed an effect of 50% or more. This is one part of a sample in which strong results are shown more often than they occur.

The test deals with Plasmodium berghei. Description: Screen against P. berghei liver stage (PbLuc), transformed with Luciferase, at 10uM. Format: functional, HepG2. The settings on record: tested at 10 uM.
For the compound `C[C@]1(O)CN(Cc2cscn2)CC[C@@H]1Oc1cccc(F)c1`, the INHIBITION is on record as 38.2%. Under `COc1c(C2CCCN2CC(=O)Nc2cc(C)nn2C)c(C)nn1C` (stereo unspecified) stands 23.5%; under `Cc1nc(C2CCCN2C(=O)Cn2cncn2)no1` (stereo unspecified), -14%. On to `CC(C(N)=O)N1CCc2onc(-c3cccc(F)c3)c2C1` (stereo unspecified), for which the INHIBITION was found to be 18.2%.

As to `CCc1nc(CN2CCCC(N(C)Cc3cnc(C)cn3)C2)no1` (stereo unspecified), the INHIBITION was found to be 24.3%. With `Cc1nc(C)n(C2CCCN(C(=O)c3cscn3)C2)n1` (stereo unspecified) the figure was 60.2%; with `Cc1cnc(CN2CCC(N(C)Cc3noc(C4CC4)n3)C2)o1` (stereo unspecified), 33.3%. With `Cc1nn(C)c2ncnc(NCC(O)CN3CCCCC3)c12` (stereo unspecified) the figure was 7.3%; with `CCn1cc(NC(=O)NC(CO)Cc2c[nH]c3ccccc23)cn1` (stereo unspecified), 32.3%; with `CCN1CCN(c2ccc(CNC(=O)c3cnn(C)c3C)cn2)CC1`, -15.5%. Turning to `Cc1csc([C@H]2C[C@@H]3CCN(Cc4cc(C)on4)C[C@H]3O2)n1`, the INHIBITION is listed as 64.7%. In the case of `CC(C)c1noc(-c2ccc(NCC3CCCOC3)nc2)n1` (stereo unspecified), the INHIBITION is given as -118%.

For the compound `CCc1nc(CN2CCCN(c3cnc4ccccc4n3)CC2)no1`, the INHIBITION was 40.5%.

Turning to `O=C(c1cscn1)N1C[C@@H](Oc2cccnc2)[C@H]2OCCC[C@H]21`, the INHIBITION is on record as 2.58%. Under `COc1cc(C(=O)N(Cc2cnn(C)c2)C(C)C)ccc1OC(C)C` stands 27.8%; under `CN(CC(=O)Nc1cc(C(C)(C)C)n[nH]1)S(C)(=O)=O`, 3.63%; under `O=C(NCCN1CCCC1)c1cc2c(s1)CCN2C(=O)c1ccccc1`, -28%. As for `CN(C)C(=O)CN1CCCC(CCCc2ccccn2)(C(N)=O)C1` (stereo unspecified), the INHIBITION was determined as -50.2%. In the case of `COC(=O)C1CCN(C(=O)Cn2ccc(-c3ccsc3)n2)CC1`, the INHIBITION came out at -46.4%. With `N#Cc1cc(F)ccc1NCC1CCN(S(=O)(=O)C(F)F)CC1` the figure was 65.3%; with `CCCc1nc(NCc2c(C)nn(CCC)c2C)c2cnn(C)c2n1`, 66.6%. With `COc1ccc(C(C)N(C)Cc2nc3c(cnn3C)c(=O)[nH]2)cc1` (stereo unspecified) the figure was 0.7%; with `O=C(Nc1ccc(CCN2CCOCC2)cc1)C1CC1`, 6.35%. With `COc1ccccc1CC(C)CC(=O)O` (stereo unspecified) the figure was 29.3%; with `CC(=O)N1CCN(CCNS(=O)(=O)c2cc(F)ccc2C)CC1`, 17.1%; with `Fc1cnc(N2CC[C@@H](N3CCOCC3)[C@@H]2Cc2ccncc2)nc1`, 21.6%. Consider `Fc1cnc(N2C[C@H]3CCC[C@@]3(COc3ccccn3)C2)nc1`, for which the INHIBITION was 76.6%.

On to `NC(=O)C(CNC(=O)CCc1ccccc1)Cc1ccc(F)cc1` (stereo unspecified), for which the INHIBITION was 33.4%. Under `CC(CNC(=O)c1ccncc1F)Oc1ccc(F)cc1` (stereo unspecified) stands 28.2%; under `c1csc(-c2noc(C3CNC3)n2)c1`, 58.1%. With `Cn1cnnc1CC1CCN(Cc2nn(C)c3cccc(Cl)c23)CC1`, the INHIBITION was 75.4%. Turning to `CS(=O)(=O)N1CCCC(Cc2cncc(Br)c2)CC1` (stereo unspecified), the INHIBITION is recorded as 29.3%. With `N#CC(NC(=O)CCCOc1cccnc1)c1ccccc1Cl` (stereo unspecified) the figure was 40.9%; with `Clc1cccc(Cl)c1-c1nnc(CNCCn2cccn2)o1`, -48.4%; with `Cc1noc(C)c1CN1CCn2cc(CN3CCCC3)nc2C1`, -15.2%. As for `CNc1nc(N2CCN(Cc3ccsc3)C(CCO)C2)nc2c1CCC2` (stereo unspecified), the INHIBITION is reported as 53.8%.

Regarding `CC1COCCN1C(=O)COc1cccc(Oc2ccccn2)c1` (stereo unspecified), the INHIBITION amounted to -20.6%. `COc1ccc(C(C)Nc2ncnc3c2NC(=O)CN3)cc1` (stereo unspecified): the INHIBITION is 8.49%. For `Cc1cccc(C(=O)N2C[C@@H]3C(CC(=O)Nc4cccnc4)[C@@H]3C2)n1` (stereo partly specified), the INHIBITION came to 30.9%.

Regarding `CCN(CC)C(=O)Cn1ccc2cc(NC(C)=O)ccc21`, the INHIBITION amounted to -37.31%. `CCCn1nc2c(cc1=O)CN(Cc1nc(-c3ccoc3)no1)CC2`: the INHIBITION was found to be 61.1%.

Turning to `O=C1CN(c2ccc(C(=O)N3CCc4ccccc43)cn2)CCN1`, the INHIBITION is listed as 49%. Under `OCC1CCCN1c1cc(NCCNc2ccccn2)ncn1` (stereo unspecified) stands 7.12%. With `Cc1cc(=O)c(C(=O)N2CCC(C(O)Cc3ccccc3)CC2)c(C)[nH]1` (stereo unspecified) the figure was 35.8%. Under `COc1ccc([C@@H]2CN(C(=O)c3cscn3)C[C@H]2C(=O)O)cc1` stands -9.32%; under `Cc1noc(C)c1CNC(=O)N1CCC(Cc2cnn(C)c2)C1` (stereo unspecified), 20.2%.

As to `Cc1nccc(N[C@H]2CN(C(=O)CCN3CCCC3=O)C[C@@H]2C(C)C)n1`, the INHIBITION amounted to 55%. With `CCc1c(C)nc(C)nc1N1CCC(NCCSc2nnnn2C)CC1` the figure was 36.2%; with `CCN1CCC2(CC1)CC(NC(=O)c1ccnnc1)c1ccccc12` (stereo unspecified), -9.42%; with `Cc1nc2cc(OCc3nc(C(=O)NC(C)(CO)CO)co3)ccc2s1`, 74.5%.

On to `CS(=O)(=O)N1CC[C@H]2OCC[C@@]2(C(=O)NCc2ccccn2)C1`, for which the INHIBITION is 39.4%.
